Bioassay records: PubChem, National Center for Advancing Translational Sciences (NCATS)
KB-V1 MDR tox: KB-V1 MDR subline cytotoxicity; KB-V1 MDR cells viability, CellTiter-Glo, 72 h; AID 1347076; Potency, µM (series often up to 46.1 µM), hits mostly cytotoxic; 3.4% of 400,000 active; further: on the % scale 0 is the no-effect control and ±100 the full control effect; nearly all actives have a fitted effect of over 60% in size
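KB-V1 cells (P-gp-expressing MDR subline of KB-3-1) in phenol-red-free DMEM with 10% FBS were exposed to library compounds over a concentration series for 72 h at 37 degrees C. Viability read by CellTiter-Glo luminescence; concentration-effect curves fitted after normalization.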
MCF10A rerep: DNA re-replication induction in MCF 10a cells; MCF 10A DNA re-replication, Hoechst nuclear intensity, 48 h; Potency, µM (doses to about 46.1 µM), for inactives: top-dose activity, positive = re-replication, most hits filed as activators; 2.9% of 350,000 active; AID 624296; further: % of control where 0% means no effect; nearly all actives have a fitted effect of over 50% in size
KB-3-1 cytotox: KB-3-1 parental cell cytotoxicity | KB-3-1 viability, CellTiter-Glo ATP luminescence, 72 h | 1.4% of 400,000 active | Potency, µM (titrated, usually from 46.1 µM), actives largely listed as cytotoxic; further: on the % scale 0 is the no-effect control and ±100 the full control effect; nearly all actives have a fitted effect of over 60% in size
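72 h, 37 °C compound treatment of KB-3-1 parental cells; CellTiter-Glo added, 10 min, luminescence read. Data corrected against DMSO-only plates and normalized before curve fitting.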
HT1080 IDH1KD tx: kills HT-1080 cells with IDH1 knockdown. HT-1080 IDH1 knockdown viability, ATP luminescence, 48 h. Potency, µM (series often up to 46.1 µM), inactives show at the top dose activity, negative = toxicity, most hits filed as cytotoxic. 2% of 360,000 active. AID 686971;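 further: 0% = DMSO wells and -100% = cell-free medium wells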
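Knockdown cells (IDH1KD HT-1080) received compounds 2 h after plating at 750 cells/well and were kept 48 h at 37 °C in 5% FBS RPMI. A CellTiter-Glo luminescence read gave % activity for curve fitting.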
HT1080NT lethal: kills 2HG-producing HT-1080-NT fibrosarcoma cells. Potency, µM (series often up to 46.1 µM), without a hit: at the highest dose activity, negative = less viability, usual class: cytotoxic. 1.6% of 360,000 active. AID 686970. HT-1080-NT fibrosarcoma viability, CellTiter-Glo ATP luminescence, 48 h;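 further: NT is the 2HG producing partner of a matched IDH1 knockdown line; 0% = DMSO-treated cells and -100% = media-only wells without cells; nearly all actives have a fitted effect of over 55% in size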
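Read-out is CellTiter-Glo luminescence after 10 minutes at room temperature, following 48 hours' compound treatment of HT-1080-NT cells (750 cells/well, RPMI, 5% FBS, 37 degrees C).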
SW480 rereplic: DNA re-replication induction in SW480 cells | Potency, µM (doses to about 46.1 µM), for inactives: at the highest dose re-replication activation, hits mostly activators | SW480 DNA re-replication, Hoechst DNA content imaging, 48 h | 1.8% of 340,000 active; further: % of control where 0% means no effect; nearly all actives have a fitted effect of over 55% in size
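Image-based read-out: total Hoechst fluorescence of nuclei (405 nm excitation, 500-530 nm emission), with hits raising the fraction of high-intensity nuclei. SW480 colon cells incubated 48 hr with compounds at 37 C.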
Active calls of the source: *; i = inactive; ? = inconclusive; nt = not tested or not shown; ! = not confirmed by another sample; [ ] = remark or other dose. An excerpt weighted towards active compounds, which were near 8% of everything screened. The call rests on the fitted dose curve; in most records, active means well fitted curve in the direction sought with a large enough effect; inconclusive means small, poorly fitted or top-dose-only effect, or another doubt; inactive means no such curve, though single readings can be large; an effect the other way counts as inactive or inconclusive. Potency means the concentration at half of the fitted maximal effect.

SMILES	KB-V1 MDR tox	MCF10A rerep	KB-3-1 cytotox	HT1080 IDH1KD tx	HT1080NT lethal	SW480 rereplic
CC1(C)Cc2cccc(OCC(=O)NCCc3ccc(S(N)(=O)=O)cc3)c2O1	26µM*	-4%	i	-4%	1%	-6%
CC1Oc2ccccc2N(CC(=O)Nc2ccc3c(c2)OCCO3)C1=O (configuration not stated)	16µM*	-2%	i	-24%	11%	-6%
Clc1ccc2nc(C3CCCCC3)c(Cc3ccsc3)n2c1	?	nt	?	-23%	-30%	nt
CCn1c(CN2CCC(C)CC2)nc2cc(S(=O)(=O)N3CCCCC3)ccc21	?	nt	i	0%	1%	nt
COc1ccccc1CNc1nc(NCc2ccccc2)nc2ccsc12	i	nt	i	18µM*	26µM*	nt
CC1CCN(c2nnc(-c3ccccc3)c3ccccc23)CC1	i	11µM*	i	-3%	2%	1%
O=C(CC1Sc2ccccc2NC1=O)NNc1cccc(Cl)c1Cl (configuration not stated)	21µM*	20%	i	?	?	?
Cc1ccc(NC(=S)N/N=C/c2c(C)nn(-c3ccccc3)c2N2CCCC2)cc1	i	?	i	22%	5%	14%
CCCOc1ccc(CCc2n[nH]c(=S)n2-c2ccccc2)cc1	i	1%	i	-19%	-3%	-8%
COCCCNC(=S)NC(=O)c1ccc(C)cc1	18µM*	5%	i	14%	0%	-8%
CN(C)S(=O)(=O)c1cccc(NC(=O)CCSc2ccc(Cl)cc2)c1	12µM*	6%	?	5%	7%	-7%
COc1ccc(C2c3c(ncn(CCN4CCOCC4)c3=N)Oc3ccc4ccccc4c32)cc1OC (configuration not stated)	23µM*	?	?	16µM*!	?	?
O=C(CP(=O)(c1ccccc1)c1ccccc1)N/N=C/c1cc(Br)cc(Br)c1O	?	5.8µM*	i	?	-10%	?
CCn1c(=N)c(C(=O)NCc2ccccc2)cc2c(=O)n3cccc(C)c3nc21	i	nt	i	nt	nt	nt
COc1cccc(NC(=O)CN(C)C(=O)C(CCSC)NC(=O)c2ccco2)c1 (configuration not stated)	18µM*	-1%	i	-2%	-7%	1%
O=C(N/N=C/c1cccc([N+](=O)[O-])c1)c1ccccc1-n1cccc1	?	8%	i	26%	-2%	2%
COc1cc(/C=C/C(=O)Nc2nc3ccc(S(=O)(=O)NC(C)C)cc3s2)cc(OC)c1OC	i	2%	i	0%	6%	-3%
CCCCC(=O)N(C)c1c(CC)nc2c(OCC3CCCCC3)cccn12	26µM*	nt	?	?	?	nt
N#CC(c1ccccc1)c1ccc([N+](=O)[O-])cc1 (configuration not stated)	i	nt	21µM*	6%	-1%	nt
CCOc1ccc(NC(=O)COC(=O)c2cc([N+](=O)[O-])ccc2N2CCOCC2)cc1	i	-13%	i	-20%	-1%	-5%
CC1CN(C(=O)COC(=O)/C=C/c2ccccc2)CC(C)O1 (configuration not stated)	i	nt	i	2%	-4%	nt
O=C(Nc1cccc(Cl)c1)OCCOC(=O)Nc1cccc(Cl)c1	i	?	i	23µM*	?	24%
O=C(Nc1cccc(C(=O)Nc2ccc(Cl)cn2)c1)c1ccccc1	i	12%	i	3%	-2%	33%
CN(C)S(=O)(=O)c1ccc(NC(=O)c2ccc3ncsc3c2)cc1	?	-2%	i	-1%	10%	-1%
Cc1ccc(Nc2nc(N)c(C#N)c(CC#N)c2C#N)cc1	i	21µM*	i	?	?	?
SMILES	KB-V1 MDR tox	MCF10A rerep	KB-3-1 cytotox	HT1080 IDH1KD tx	HT1080NT lethal	SW480 rereplic
COc1ccc(/C=N/NC(=O)c2ccn[nH]2)cc1COc1ccc([N+](=O)[O-])c(C)c1	i	2%	i	?	?	?
COc1ccc(/C=N/NC(=O)c2ccoc2C)cc1COc1c(C)cccc1C	?	7.1µM*	?	5.2µM*	4.6µM*	?
COc1cc2c(cc1OC)C(c1ccccc1F)NCC2 (configuration not stated)	i	-1%	i	0%	2%	-1%
CCOC(=O)[C@]12CCC=C1N(Cc1ccc(Cl)cc1Cl)C(=O)[C@H](CC(=O)NCc1ccc(OC)c(OC)c1)C2	5.2µM*	nt	7.3µM*	-29%	?	nt
CCOc1ccc(N(C(C)C(=O)Nc2cc(Cl)ccc2OC)S(C)(=O)=O)cc1 (configuration not stated)	?	nt	3.7µM*	nt	nt	nt
Cn1c(SCc2c(Cl)cccc2Cl)nnc1-c1cccs1	18µM*	0%	i	18%	?	1%
CN(C(=O)CSc1nc(N)c2c3c(sc2n1)CSC(C)(C)C3)c1ccccc1	i	8.2µM*	i	-27%	-26%	1%
CC1(C)N=C(N)N=C(N)N1c1ccc(OCC(=O)N2CCOCC2)cc1	i	nt	?	6.5µM*	23µM*	nt
CN(C)/N=C/C=C1\CCC/C(=C\c2ccc(F)c(F)c2)C1=O	?	14µM*	?	0%	-23%	?
Cc1ccc(C(=C2C3C=CC2C2C(=O)NC(=O)C32)c2ccc(C)cc2)cc1 (configuration not stated)	15µM*	?	?	?	?	26%
Cc1cccc(NC(=O)C(=O)NCC(c2ccc3c(c2)OCO3)N2CCN(C)CC2)c1C (configuration not stated)	i	nt	i	nt	nt	nt
CC(CCc1ccccc1)OS(N)(=O)=O (configuration not stated)	i	14%	i	14%	15%	-10%
Cc1cc(C)n(-c2nnc(NCc3ccc(Cl)cc3)nn2)n1	i	19%	i	-28%	-15%	12µM*
Fc1ccc(-c2noc3ncnc(N4CCCCC4)c23)cc1	i	nt	i	nt	nt	nt
COc1ccc(N(CC(=O)Nc2cc(Cl)ccc2C)S(=O)(=O)c2c(C)noc2C)cc1	?	4.1µM*	5.8µM*	?	5.8µM*	-3%
Cc1ccc(C(=O)c2ccc([N+](=O)[O-])cc2)cc1C	i	1%	i	12%	6%	0%
O=C(/C=C/c1ccccc1)c1ccccc1	?	?	i	21µM*	16µM*	?
